# Inconclusive results are not listed. Active and inactive are the calls of the source. The call rests on the fitted dose curve; in most records, active means well fitted cell-killing curve with a large enough effect; inconclusive means small, poorly fitted or top-dose-only effect; inactive means no such curve, though single readings can be large or run the other way.
# Experiment: qHTS of pediatric cancer cell lines to identify multiple opportunities for drug repurposing: Primary screen for SK-N-SH cells (AID 1347098); further: nearly all actives have a fitted effect of over 65% in size
# Details: SK-N-SH viability, CellTiter-Glo luminescence, 48 h; series mostly up to 57 µM; activity change, negative = cytotoxic: at the top concentration
# From the text: Drug repurposing or repositioning has been offered as a strategy for drug development in oncology programs. This approach has special potential for childhood cancers and other rare or orphan diseases, where the expected return on new drug development has been a disincentive to pharmaceuticals.
# In this project we exploit the poly-pharmacology of drugs to discover new indications via phenotypic screening of a panel of 19 well-characterized cell lines derived from solid tumors seen in children and adolescents. The goal is to identify approved drugs with previously unrecognized anticancer properties that has the potential to reveal new mechanisms and biological processes involved in carcinogenesis or drug resistance. We employed a titration-based paradigm (quantitative high-throughput screening or qHTS), where all compounds were tested at multiple concentrations for their effect on cell viability. Concentration-response curves (CRCs) were derived directly from the primary screen, and both potency and efficacy values were used to identify compounds with robust bioactivity profiles. We screened the NIH Chemical Genomics Center (NCGC) Pharmaceutical Collection (NPC) and Mechanism Interrogation Plate (MIPE) small molecule collections of approved and investigational compounds against these cell lines; and measured metabolically active cells after 48 hours of compound treatment as a proxy for cell viability.
# Assay Submitter: Nathalia J. Martinez, National Center for Advancing Translational Sciences, National Institutes of Health, Rockville, MD, USA; email: natalia.martinez@nih.gov
# [1] Shen, M et al. Quantitative high-throughput phenotypic screening of pediatric cancer cell lines identifies multiple opportunities for drug repurposing. Oncotarget 2017 Dec 19;9(4):4758-4772. PMID 29435139.
# The cells were obtained from University of North Carolina (UNC), Pediatric Preclinical Testing Program (PPT), and Coriell Institute (CI).
# qHTS cell viability assay:
# Cells were assayed in growth media at a density of 500-1,000 cells/well. Five microliters of cells were dispensed into 1,536-well, white, solid-bottom, TC-treated plates (Greiner Bio One) using a multidrop dispenser and incubated at 37 degrees C, 5% CO2, under a humidified atmosphere for 5 hours. Twenty-three nanoliters of compounds and controls (neutral control DMSO or positive control bortezomib at final concentration of 2.3 µM) were subsequently transferred by Kalypsys pintool. For primary screens, the MIPE collection was tested at 11-point dilutions (final concentrations range from 0.78 nM to 46 µM) and the NPC collection at 8-point dilutions (final concentrations range from 0.59 nM to 46 µM). Compounds tested in follow-up screens were assayed at 11-point dilutions. Cells were incubated for 48 hours, followed by addition of 3 µL of CellTiter-Glo (Promega). After a 15 min incubation at room temperature, samples were analyzed for luminescence intensity using a ViewLux High-throughput CCD imager equipped with clear filters.
# On the % scale 0 is the no-effect control and ±100 the full control effect; potency means the concentration at half of the fitted maximal effect.
SMILES,Potency,"activity change, negative = cytotoxic"
O=C(NOCC(O)CO)c1cc(Br)c(F)c(F)c1Nc1ccc(I)cc1F (stereo not given),0.341 µM (active),–
C[N+](C)(C)CC(=O)O,–,10.1% (inactive)
CC(C)=CC[C@@H](O)C1=CC(=O)c2c(O)ccc(O)c2C1=O,6.81 µM (active),–
O=C(O)C=Cc1ccc(O)c(O)c1,24.1 µM (active),–
CNC(=O)c1ccc2cc(C3(O)CCn4cncc43)ccc2c1 (stereo not given),–,9.03% (inactive)
COC1CCC(N(C(=O)C2CCC(C)CC2)c2cc(C3=CCCCC3)sc2C(=O)O)CC1 (stereo not given),–,42.3% (inactive)
CC(=Cc1ccccc1)C=C1SC(=S)N(CC(=O)O)C1=O,21.5 µM (active),–
CC=CCC=CCCC(=O)[C@H]1O[C@@H]1C(N)=O,–,-8.9% (inactive)
CC[C@@H]1C=C(C)C[C@H](C)C[C@H](OC)[C@H]2O[C@@](O)(C(=O)C(=O)N3CCCC[C@@H]3C(=O)O[C@H](C(C)=C[C@@H]3CC[C@H](Cl)[C@H](OC)C3)[C@H](C)[C@@H](O)CC1=O)[C@H](C)C[C@H]2OC,–,15.8% (inactive)
O=C1NCC2(CCN(CCc3ccccc3)CC2)O1,–,-13% (inactive)
COc1cc(O)c2c(c1)C(=O)c1cc(C)cc(O)c1C2=O,–,27.2% [at 20 µM] (inactive)
CN(C)Cc1ccc(-c2nc3cccc4c3n2CCNC4=O)cc1,21.5 µM (active),–
CC=CC[C@@H](C)C(=O)[C@H]1C(=O)N[C@@H](C(C)C)C(=O)N(C)CC(=O)N(C)[C@@H](CC(C)C)C(=O)N[C@@H](C(C)C)C(=O)N(C)[C@@H](CC(C)C)C(=O)N[C@@H](C)C(=O)N[C@H](C)C(=O)N(C)[C@@H](CC(C)C)C(=O)N(C)[C@@H](CC(C)C)C(=O)N(C)[C@@H](C(C)C)C(=O)N1C,30.4 µM (active),–
Cn1cc(C=C2C(=O)Nc3cccnc32)c2ccccc21,–,13.1% (inactive)
CC(C)C(=O)Nc1ncc(-c2cc(C(F)F)nn2-c2c(Cl)cccc2Cl)s1,24.1 µM (active),–
OC[C@@H](O)[C@H](O)[C@H](O)[C@@H](O)CO,inactive,–
COc1cc(N2CCC(N3CCN(C)CC3)CC2)ccc1Nc1ncnc(Nc2ccccc2S(=O)(=O)C(C)C)n1,27.1 µM (active),–
CO[C@H]1C=CO[C@@]2(C)Oc3c(C)c(O)c4c(O)c(c5c(c4c3C2=O)NC2(CCN(CC(C)C)CC2)N=5)=NC(=O)C(C)=CC=C[C@H](C)[C@H](O)[C@@H](C)[C@@H](O)[C@@H](C)[C@H](OC(C)=O)[C@H]1C,–,15.9% (inactive)
O=c1c(-c2ccc(O)cc2)coc2cc(O[C@@H]3O[C@H](CO)[C@H](O)[C@H](O)[C@H]3O)ccc12,–,-1.74% (inactive)
C[C@H]1[C@H](NC(=O)C(=NOC(C)(C)C(=O)O)c2csc(N)n2)C(=O)N1S(=O)(=O)O,–,11% (inactive)

SMILES,Potency,"activity change, negative = cytotoxic"
C[N+]1(C)[C@@H]2CC(OC(=O)[C@H](CO)c3ccccc3)C[C@H]1[C@H]1O[C@@H]12 (stereo not given in full),–,11.1% (inactive)
Cc1ccc(F)c(NC(=O)Nc2ccc(-c3cccc4[nH]nc(N)c34)cc2)c1,24.1 µM (active),–
CON=C(C(=O)N[C@@H]1C(=O)N2C(C(=O)OCOC(=O)C(C)(C)C)=C(C=Cc3scnc3C)CS[C@H]12)c1csc(N)n1,–,17.4% (inactive)
CCC(CC)[C@H](NC(C)=O)[C@@H]1[C@H](O)[C@@H](C(=O)O)C[C@@H]1N=C(N)N,–,22.5% (inactive)
CN1CCN(CCOc2cc(OC3CCOCC3)c3c(Nc4c(Cl)ccc5c4OCO5)ncnc3c2)CC1,13.6 µM (active),–
CC(C)(Cc1ccc2ccccc2c1)NC[C@@H](O)COc1cccc(Cl)c1C#N,24.1 µM (active),–
N[C@@]1(C(=O)O)CS(=O)(=O)[C@H]2[C@H](C(=O)O)[C@H]21,–,-4.64% (inactive)
O=C1NC(=O)C(=Cc2ccc3nccnc3c2)S1,–,31.2% [at 20 µM] (inactive)
Cc1ccccc1C(C(=O)NC1CCCCC1)N(C(=O)Cn1ccnc1C)c1cccc(F)c1 (stereo not given),–,5% (inactive)
NC(CO)(CO)CCc1ccc(Sc2cccc(OCc3ccccc3)c2)cc1Cl,19.2 µM (active),–
CC(=O)CCCCn1c(=O)c2c(ncn2C)n(C)c1=O,–,-12.1% (inactive)
CC1(C)O[C@H]2C[C@@H]3[C@H]4CCC5=CC(=O)C=C[C@]5(C)[C@@]4(F)[C@@H](O)C[C@]3(C)[C@]2(C(=O)CO)O1,–,-13.9% (inactive)
CN1C[C@H]2c3ccccc3Oc3ccc(Cl)cc3[C@@H]2C1,–,-3.77% (inactive)
NC(N)=Nc1nc(CSCC/C(N)=N/S(N)(=O)=O)cs1,–,-11.1% (inactive)
CN(C[C@@H]1COCCO1)S(=O)(=O)Nc1ccc2ccc3ncc(-c4cnn(C)c4)cc3c(=O)c2c1,17.1 µM (active),–
CCn1cc(C(=O)O)c(=O)c2ccc(C)nc21,–,-16.4% (inactive)
O=C(Nc1ccccc1-c1cn2c(CN3CCNCC3)csc2n1)c1cnc2ccccc2n1,–,-11.9% (inactive)
COC(=O)[C@@H]1[C@H]2C[C@H]3c4[nH]c5ccccc5c4CCN3C[C@@H]2CC[C@@H]1O,–,-12.7% (inactive)
O=C1c2ccccc2-[n+]2ccc3c([nH]c4ccccc43)c21,1.52 µM (active),–
NS(=O)(=O)c1cccc2c1C(=O)c1cccc(O)c1C2=O,30.4 µM (active),–
